A selection: hits, their analogues and other compounds. The true share with any hit is near 4.1%.
hgDAF-12 ag: agonists of H. glycines DAF-12 nuclear receptor | activation, % at 6.8 µM | HEK293 GAL4-hgDAF12 UAS-luciferase reporter, agonist luminescence; normalized to butyrate control | AID 687014 | 1.8% of 370,000 active;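 active means activation above a cutoff set at the mean of all screened compounds plus 3 SD, cut at about 10% in these data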;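 further: 0% = DMSO wells and 100% = sodium butyrate wells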
DAX1 inh-1: inhibitors of DAX1 repression of SF-1 activated StAR promoter | HEK293T StAR-luciferase reporter, SF-1/DAX-1 repression relief | AID 652010 | 1.1% of 370,000 active | inhibition, % at 6.8 µM;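 active means inhibition above the mean over all tested compounds plus 3 SD, cut at about 3.6% in these data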;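 further: 0% = DAX-1 cells with DMSO and 100% = cells lacking DAX-1 with DMSO; higher inhibition means more luminescence from relief of DAX-1 repression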
hcDAF12 agonist: activators of H. contortus DAF-12 nuclear receptor; HEK293 hcDAF-12 lit1-tk-luc reporter, luminescence; 0% DMSO, 100% Δ7-dafachronic acid; activation, % at 6.8 µM; 1.4% of 370,000 active; AID 652067;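 active means activation above the mean of all tested compounds plus 3 SD, cut at about 5.5% in these data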;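 further: 100% = response to 3 µM Δ7-dafachronic acid high control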
ssDAF12 agonist: activates DAF-12 receptor from parasite S. stercoralis; AID 652126; 1% of 370,000 active; activation, % at 6.8 µM; HEK293 ssDAF-12/GRIP1 lit1-tk-luc reporter, luminescence; % of 3 µM dafachronic acid response;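 active means activation above the mean over all tested compounds plus 3 SD, cut at about 0.9% in these data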;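 further: 0% = DMSO-only wells and 100% = 3 µM delta7-dafachronic acid wells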
DAX1 inh-2: inhibits human nuclear receptor DAX1 | P51843 | HEK293 Gal4-DAX1 luciferase reporter, luminescence | inhibition, % at 6.75 µM | 0.99% of 340,000 active;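 active means inhibition above the mean over all tested compounds plus 3 SD, cut at about 4.2% in these data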;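 further: 0% = DAX1-transfected cells with DMSO and 100% = empty-vector control cells with DMSO; inhibition shows as a rise in luminescence from relieved DAX1 repression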
DAX1 conf: NR0B1 (human) inhibition, confirmation. 87% of 2,400 active. HEK293T StAR-promoter luciferase reporter, SF-1/DAX-1 repression. inhibition, % at 6.8 µM. shares compounds with DAX1 inh-1. AID 652134;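 active means inhibition above the average of every tested compound plus 3 SD, cut at about 3.8% in these data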;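 further: 0% = DAX-1 cells with DMSO and 100% = no DAX-1 control cells with DMSO; active compounds raise luminescence by relieving repression of the StAR reporter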
Target sequence (P51843 whole entry, looked up): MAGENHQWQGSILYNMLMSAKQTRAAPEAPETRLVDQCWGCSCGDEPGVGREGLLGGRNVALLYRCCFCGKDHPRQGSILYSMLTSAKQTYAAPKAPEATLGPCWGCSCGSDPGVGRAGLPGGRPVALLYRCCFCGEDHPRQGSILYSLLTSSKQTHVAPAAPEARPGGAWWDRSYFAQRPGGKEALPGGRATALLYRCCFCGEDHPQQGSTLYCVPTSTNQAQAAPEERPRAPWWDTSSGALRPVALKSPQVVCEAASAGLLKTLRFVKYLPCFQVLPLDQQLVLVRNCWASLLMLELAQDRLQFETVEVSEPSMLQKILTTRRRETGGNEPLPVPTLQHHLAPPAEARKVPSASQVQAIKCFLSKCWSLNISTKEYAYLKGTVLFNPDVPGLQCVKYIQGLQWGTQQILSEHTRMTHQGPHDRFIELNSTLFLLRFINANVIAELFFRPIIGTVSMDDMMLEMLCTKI
SF1 AF2mut Luc: counter-screen for DAX1 inhibitors: nonselective inhibitors with SF-1 AF2 mutant; shares compounds with DAX1 inh-1; AID 652136; HEK293 StAR-luciferase, luminescence; 78% of 2,400 active; inhibition, % at 6.8 µM;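 active means inhibition above the mean of all tested compounds plus 3 SD, cut at about 3% in these data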;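 further: 0% = DAX-1 transfected cells with DMSO and 100% = cells without DAX-1 with DMSO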
LXR ag: activates human LXR-beta, counter-screen for hcDAF-12 agonists | 3,400 tested, under 10 active | activation, % at 6.8 µM | HEK293 Gal4-LXR tk-luc reporter, luminescence, 24 h; normalized: DMSO 0%, positive control 100% | AID 743027 | shares compounds with hcDAF12 agonist;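 active means mean percent activation of the reporter above a cutoff set as the average over tested compounds plus their standard deviation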
hcDAF12 ag: hcDAF-12 agonism, confirmation assay; 61% of 3,400 active; shares compounds with hcDAF12 agonist; activation, % at 6.8 µM; HEK293 hcDAF-12 lit1-tk-luc reporter, luminescence; % of Δ7-dafachronic acid response;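 active means mean activation across triplicate tests above the threshold derived from the earlier primary screen, cut at about 5.5% in these data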;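 further: 0% = DMSO only wells and 100% = 3 µM Δ7-dafachronic acid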
hgDAF12 conf: hgDAF-12 agonism, confirmation assay; activation, % at 6.8 µM; HEK293 GAL4-hgDAF12 luciferase reporter, agonist mode; percent of butyrate response; AID 743050; shares compounds with hgDAF-12 ag; 80% of 3,300 active;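 active means mean activation over triplicate wells above the hit cutoff derived from the earlier primary screen, cut at about 11% in these data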;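 further: 0% = DMSO low control and 100% = 2 mM sodium butyrate high control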
LXRb DAF12 ctr: LXR-beta agonism as DAF-12 counter-screen; shares compounds with hgDAF-12 ag; HEK293 Gal4-LXR luciferase reporter, 24 h; activation, % at 6.8 µM; 3,300 tested, under 10 active;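 active means mean activation of the triplicate above a set limit carried over from the primary screen, none filed active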
* = called active by the depositor; nt = no result given.

SMILES	hgDAF-12 ag	DAX1 inh-1	hcDAF12 agonist	ssDAF12 agonist	DAX1 inh-2	LXR ag	hcDAF12 ag	others
COc1ccc(NC(=S)NC(NC(=O)CF)C(Cl)(Cl)Cl)c([N+](=O)[O-])c1 (stereo unspecified)	1.5	0.1	0.0	-1.2	-0.6	nt	nt
CC1CC(OP(O)(=S)c2ccc(N(C)C)cc2NC(=O)c2cccs2)CC(C)(C)C1 (stereo unspecified)	10.8*	1.8	8.8*	0.1	1.6	0.1	3.8
CN1c2ccc(Br)cc2[C@H]2NCC[C@H]2[C@H]1CO	2.3	-0.8	4.0	0.3	nt	nt	nt
O=C(NC1CCCCC1)N1Cc2ccc(Br)cc2-n2nncc2C1	5.2	0.4	-2.7	-1.1	nt	nt	nt
C=CCn1c(O)c(/C=C2/C=CC=N2)c(=O)[nH]c1=O	1.3	0.5	-0.5	-1.4	1.3	nt	nt
Cn1cccc1/C=C1\C(=O)NC(=O)N(Cc2ccccc2Cl)C1=O	-0.1	-0.4	1.1	-1.0	3.5	nt	nt
CN(C)C(=O)Oc1ccc(-c2cn3cc(Cl)ccc3n2)cc1	16.8*	6.1*	7.8*	0.7	-0.6	1.1	3.7	DAX1 conf=15.7*;SF1 AF2mut Luc=6.3*;hgDAF12 conf=14.9*;LXRb DAF12 ctr=0.9
COc1ccccc1CCNCc1cc2c(cc1[N+](=O)[O-])OCO2	1.3	0.1	8.4*	0.9*	0.7	-0.3	-1.0
O=C1NC(=O)[C@]2(Cc3ccccc3N3CCN(c4ccccc4)CC32)C(=O)N1c1ccccc1 (stereo partly specified)	8.4	0.7	7.6*	1.8*	1.2	-0.1	0.3
Cc1cc(/C=C2\C(=O)NC(=O)N(c3ccc(Br)cc3)C2=O)c(C)n1C	-0.8	-0.5	7.1*	-0.7	-0.3	-0.5	-1.1
COC(=O)C1C(c2ccc(F)cc2)CC2CCC1N2C (stereo unspecified)	2.1	0.2	-0.5	0.5	nt	nt	nt
C=CCn1c(O)c(C(C)=NCc2ccco2)c(=O)[nH]c1=O	0.0	0.8	-1.8	-0.9	1.8	nt	nt
COc1ccc(-n2c(-c3ccc(C)cc3)nc3ccccc3c2=O)cc1	0.9	-0.1	-1.0	-0.5	1.7	nt	nt
CC(=Nc1ccccc1N)c1c(O)n(C)c(=O)n(C)c1=O	8.1	0.4	6.6*	0.7	4.5*	-0.1	1.2
CC(=NCCc1ccccc1)c1c(O)n(C)c(=O)n(C)c1=O	-2.4	-0.3	-0.7	-0.6	3.9	nt	nt
Cn1c(O)c(/C=C2\C=Nc3ccccc32)c(=O)n(C)c1=O	-0.2	0.0	7.7*	0.3	0.1	-0.1	4.6
Cc1ccc2c(c1N)C(=O)c1ccccc1C2=O	15.9*	5.3*	3.7	0.8	1.4	nt	nt	DAX1 conf=10.7*;SF1 AF2mut Luc=5.8*;hgDAF12 conf=13.2*;LXRb DAF12 ctr=0.5
CC12CC[C@H]3[C@@H](CCC4(O)C[C@H](O)CCC34/C=N/NC(=O)c3ccccc3O)C1(O)CCC2C1=CC(=O)OC1 (stereo partly specified)	-3.4	1.3	16.6*	0.8	1.0	-0.1	6.8*
CC1CCN(CC(=O)c2ccc3c(c2)OCCO3)CC1	16.8*	8.0*	8.9*	0.2	3.1	1.6	8.3*	DAX1 conf=14.3*;SF1 AF2mut Luc=8.6*;hgDAF12 conf=16.1*;LXRb DAF12 ctr=0.9

Bioassay records from PubChem.
